The record followed here is PubChem BioAssay (NCI).

Some test systems named below: DU-145 prostate; K-562 leukemia; MALME-3M melanoma; MDA-MB-231 breast; RXF 393 renal; SF-268 CNS; SF-295 CNS; SF-539 CNS; UACC-257 melanoma; M14 melanoma; HCT-15 colon; HT29 colon; SNB-75 CNS; SNB-19 CNS; U251 CNS; PC-3 prostate; SK-MEL-5 melanoma; UACC-62 melanoma; LOX IMVI melanoma; SK-MEL-28 melanoma.
Holding throughout (experiment): NCI-60 one-dose screen, 48 h (100 = growth as untreated, 0 = no growth, -100 = all killed)
Details in all cases: 10 µM unless noted

This is part of a sample that, as a whole, favours compounds with a hit. Of some 83,000 tested, about 20% had one in any assay.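 Plates (96-well) were seeded with cells, treated with compound at one concentration, and incubated for 48 hours before percent growth was determined.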 Values without a mark were called inactive. The source made the active and inactive calls. How the source made its calls: active means growth percent below 10; inactive means the rest.

With `CCCn1c(NC(=O)c2cccc(C(N)=O)c2)nc2cc(CN3CCCCC3)ccc21`, the growth with DU-145 prostate is 103%; with K-562 leukemia, 72.3%; with MALME-3M melanoma, 98%; in the experiment with MDA-MB-231 breast, 142%; in the experiment on RXF 393 renal, 64.5%; in the experiment with SF-268 CNS, 111%. The growth in the experiment on SF-295 CNS was 107%; in the experiment with SF-539 CNS, 107%; in the experiment with UACC-257 melanoma, 113%; in the experiment with M14 melanoma, 13.8%; in the experiment with HCT-15 colon it was 77.9%; with HT29 colon, 87.1%. Besides, the growth was 133% in the experiment on SNB-75 CNS; 113% in the experiment on SNB-19 CNS; 116% in the experiment on U251 CNS; 77% in the experiment on PC-3 prostate; 88% with SK-MEL-5 melanoma; 113% in the experiment with UACC-62 melanoma. For the same molecule, the figures for the growth in the experiment on LOX IMVI melanoma and in the experiment with SK-MEL-28 melanoma were 96.5% and 112%, respectively.
As for `O=C(CSc1nc2ccccc2c(=O)[nH]1)Nc1ccccc1C(=O)O`, the growth was 129% in the experiment on DU-145 prostate; 97.8% in the experiment with K-562 leukemia; 79.4% with MALME-3M melanoma; 94.6% with MDA-MB-231 breast; 99.4% with RXF 393 renal; 94.1% in the experiment on SF-268 CNS. Also, the growth was 101% in the experiment with SF-295 CNS; 92.7% with SF-539 CNS; 103% with UACC-257 melanoma; 105% in the experiment with M14 melanoma; 86.6% in the experiment on HCT-15 colon; 124% in the experiment with HT29 colon. Further, the growth was 139% in the experiment on SNB-75 CNS; 95.7% in the experiment on SNB-19 CNS; 101% in the experiment on U251 CNS; 110% with PC-3 prostate; 94.9% with SK-MEL-5 melanoma; 84.8% in the experiment on UACC-62 melanoma. For the same molecule, the growth with LOX IMVI melanoma was 84.8%; with SK-MEL-28 melanoma, 93.7%.
As for `O=C1Nc2ccccc2/C1=C/C(=O)c1cc2ccccc2oc1=O`, the growth in the experiment on DU-145 prostate was 97.3%; with K-562 leukemia, 14.5%; in the experiment on MALME-3M melanoma it was 10.9%; in the experiment on MDA-MB-231 breast, 97.6%; in the experiment on RXF 393 renal, 91.4%; with SF-268 CNS it was 105%. Also, the growth with SF-295 CNS was 97.8%; with SF-539 CNS it was 102%; in the experiment on UACC-257 melanoma it was 104%; with M14 melanoma, 101%; in the experiment on HCT-15 colon, 30.3%; with HT29 colon it was 110%. Besides, the growth in the experiment with SNB-75 CNS is 126%; with SNB-19 CNS, 101%; in the experiment on U251 CNS it was 107%; in the experiment with PC-3 prostate, 95.1%; with SK-MEL-5 melanoma, 99.9%; in the experiment with UACC-62 melanoma, 88.9%. Also, the growth with LOX IMVI melanoma was 91%; with SK-MEL-28 melanoma, 36.7%.
In the case of `CCCn1c(NC(=O)c2cccc(C(N)=O)c2)nc2ccc(CN3CCCCC3)cc21`, the growth with DU-145 prostate was 87.1%; with K-562 leukemia, 85.8%; in the experiment on MALME-3M melanoma, 92.4%; in the experiment with MDA-MB-231 breast it was 126%; in the experiment on RXF 393 renal, 46.4%; in the experiment on SF-268 CNS it was 107%. Further, the growth was 106% in the experiment on SF-295 CNS; 106% with SF-539 CNS; 121% in the experiment with UACC-257 melanoma; -6.41% (active) in the experiment on M14 melanoma; 67.1% in the experiment on HCT-15 colon; 91% in the experiment with HT29 colon. Further, the growth with SNB-75 CNS is 128%; in the experiment on SNB-19 CNS it was 111%; in the experiment on U251 CNS, 106%; in the experiment on PC-3 prostate, 63.2%; in the experiment with SK-MEL-5 melanoma, 102%; in the experiment on UACC-62 melanoma it was 113%. The growth is 93.4% in the experiment with LOX IMVI melanoma and 106% in the experiment on SK-MEL-28 melanoma.
With `CC[C@]12C=CCN3CC[C@]4(C(=C(C(=O)OC)C1)Nc1cc(OC)c([C@@H]5[C@H]6O[C@H]6[C@@]6(CC)CC(C(=O)OC)=C7Nc8cc(O)ccc8[C@@]78CCN5[C@@H]68)cc14)[C@@H]32`, the growth in the experiment on DU-145 prostate was 23.2%; in the experiment with K-562 leukemia it was -3.65% (active); in the experiment with MALME-3M melanoma, -77.4% (active); in the experiment with MDA-MB-231 breast, -54.2% (active); with RXF 393 renal, -34.2% (active); in the experiment on SF-268 CNS, 22.3%. Also, the growth in the experiment on SF-295 CNS was -47.2% (active); in the experiment on SF-539 CNS, -38.4% (active); in the experiment with UACC-257 melanoma, -10.2% (active); with M14 melanoma, -28.4% (active); with HCT-15 colon, -77.2% (active); with HT29 colon it was -27.1% (active). Besides, the growth in the experiment on SNB-75 CNS was 27.3%; in the experiment on SNB-19 CNS, 21.6%; in the experiment on U251 CNS, -38.2% (active); with PC-3 prostate it was 13.5%; in the experiment on SK-MEL-5 melanoma it was -96.1% (active); with UACC-62 melanoma, -71.9% (active). The growth is -94.5% (active) in the experiment with LOX IMVI melanoma and -21.8% (active) with SK-MEL-28 melanoma.
`CC1=C(C)C(=O)C(N2CCSCC2)=CC1=O`: the growth was 107% in the experiment with DU-145 prostate; 107% with K-562 leukemia; 91.3% in the experiment on MALME-3M melanoma; 86% in the experiment with MDA-MB-231 breast; 98.5% with RXF 393 renal; 102% in the experiment with SF-268 CNS. Also, the growth is 104% with SF-295 CNS; 96.2% in the experiment with SF-539 CNS; 93.2% in the experiment on UACC-257 melanoma; 95.4% in the experiment on M14 melanoma; 104% with HCT-15 colon; 103% in the experiment with HT29 colon. The growth is 80.8% with SNB-75 CNS; 87.2% with SNB-19 CNS; 96.9% in the experiment with U251 CNS; 89.7% in the experiment with PC-3 prostate; 96.7% in the experiment on SK-MEL-5 melanoma; 93.3% with UACC-62 melanoma. Also, the growth with LOX IMVI melanoma was 83.8%; with SK-MEL-28 melanoma it was 107%.
For the molecule `O=C(Cc1c(-c2cccc([N+](=O)[O-])c2)n(-c2ncnc3c2c(-c2ccccc2)c(-c2ccccc2)n3Cc2ccccc2)[nH]c1=O)c1ccc(Cl)c(Cl)c1`, the growth is 51% with DU-145 prostate; 17.6% with K-562 leukemia; -3.97% (active) in the experiment on MALME-3M melanoma; 37.4% with MDA-MB-231 breast; 44.9% in the experiment on RXF 393 renal; 62.3% with SF-268 CNS. In addition, the growth was 12.2% in the experiment on SF-295 CNS; 60.7% in the experiment on SF-539 CNS; 30.9% in the experiment with UACC-257 melanoma; 32.6% in the experiment on M14 melanoma; 62.3% in the experiment on HCT-15 colon; 37% in the experiment with HT29 colon. Also, the growth in the experiment with SNB-75 CNS is 46.1%; with SNB-19 CNS, 25.9%; in the experiment with U251 CNS it was 26.4%; in the experiment with PC-3 prostate, 30.7%; in the experiment with SK-MEL-5 melanoma, -10.2% (active); with UACC-62 melanoma, 14%. Also, the growth was 15.7% in the experiment on LOX IMVI melanoma and 46.3% in the experiment with SK-MEL-28 melanoma.
Turning to `Nc1cc2ccccc2c(=O)n1NC(=O)c1ccccc1`, the growth was 104% with DU-145 prostate; 97.6% in the experiment on K-562 leukemia; 84.4% in the experiment with MALME-3M melanoma; 87% in the experiment with MDA-MB-231 breast; 104% in the experiment on RXF 393 renal; 95.9% with SF-268 CNS. Also, the growth in the experiment on SF-295 CNS was 90.6%; with SF-539 CNS, 93.7%; with UACC-257 melanoma, 104%; with M14 melanoma it was 100%; in the experiment on HCT-15 colon, 93.8%; with HT29 colon it was 113%. Further, the growth in the experiment on SNB-75 CNS is 80.3%; in the experiment with SNB-19 CNS, 93.7%; with U251 CNS, 106%; with PC-3 prostate, 91.7%; in the experiment with SK-MEL-5 melanoma, 96%; with UACC-62 melanoma, 76.5%. Moreover, the growth with LOX IMVI melanoma is 88%; in the experiment with SK-MEL-28 melanoma, 98.8%.
